# Shown are actives, neighbours in structure and some others; about 18% of the full set was active somewhere.
# IL1B secr inh: inflammasome signaling inhibition, IL-1 beta readout. THP-1 LPS/ATP IL-1B secretion, AlphaLISA, 16 h; active compounds read low. 4.7% of 360,000 active. activity change, % at 57.5 µM; in the data active = activity change below about -50%; inconclusive = mostly about -30% to -49%
#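 Secreted IL-1B measured by AlphaLISA bead assay after 16 h compound exposure of THP-1 cells; compounds (final up to 57.5 uM) added 1 h before LPS (250 ng/mL) and ATP (1.25 mM) stimulation; lower signal means less secretion.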
# DT40 TDP1 CPT: growth inhibition of DT40 Tdp1-/-;hTDP1 cells with camptothecin (screen for TDP1 inhibitors). chicken DT40 Tdp1-/-;hTDP1 cells + 20 nM CPT, ATP luminescence, 48 h. Potency, µM (titrated, usually from 46.2 µM), for the others: top-dose activity change, negative = growth inhibition, most hits filed as inhibitors. 12% of 420,000 active. AID 686979; note: potency is the fitted concentration of half-maximal effect; nearly all actives have a fitted effect of over 55% in size
#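 Cell growth measured by CellTiter-Glo luminescence after a minimum 48 h, 37 C compound exposure with 20 nM CPT in Tdp1-knockout DT40 cells stably expressing hTDP1, seeded 400/well; qHTS titration format.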
# TDP1 block: inhibitors of human tyrosyl-DNA phosphodiesterase TDP1. recombinant TDP1, AlphaScreen DNA substrate cleavage. Potency, µM (highest dose often 130 µM), without a hit: at the top dose activity change, negative = inhibition, usual class: inhibitors. 0.28% of 350,000 active; note: potency is the fitted concentration of half-maximal effect; nearly all actives have a fitted effect of over 40% in size
# Target sequence (Q9NUW8 whole entry, looked up): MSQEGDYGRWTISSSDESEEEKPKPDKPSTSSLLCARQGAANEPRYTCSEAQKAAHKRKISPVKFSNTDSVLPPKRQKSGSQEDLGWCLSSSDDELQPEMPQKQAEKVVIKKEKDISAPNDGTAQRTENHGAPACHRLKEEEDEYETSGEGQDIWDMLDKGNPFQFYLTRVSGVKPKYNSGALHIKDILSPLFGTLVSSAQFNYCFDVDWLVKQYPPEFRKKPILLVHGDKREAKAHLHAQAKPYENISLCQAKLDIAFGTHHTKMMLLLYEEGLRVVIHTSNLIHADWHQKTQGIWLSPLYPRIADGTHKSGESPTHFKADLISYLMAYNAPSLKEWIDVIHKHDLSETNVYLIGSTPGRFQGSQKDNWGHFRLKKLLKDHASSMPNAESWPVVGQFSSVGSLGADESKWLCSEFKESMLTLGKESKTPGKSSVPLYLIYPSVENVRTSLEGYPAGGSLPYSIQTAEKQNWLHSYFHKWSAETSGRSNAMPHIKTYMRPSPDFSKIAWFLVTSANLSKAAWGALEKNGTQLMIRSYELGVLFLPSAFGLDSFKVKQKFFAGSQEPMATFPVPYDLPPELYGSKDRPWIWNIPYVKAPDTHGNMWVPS
#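 E. coli-derived human Tdp1, 1 nM final. Cpd preinc 15 min RT; substrate 15 nM final, 5 min RT; AS bead mix 10 ug/ml final, 10 min RT. Signal loss = tyrosine-FITC cleavage. No-enzyme wells = max signal.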
# DT40 TDP1 no CPT: qHTS for Inhibitors of human tyrosyl-DNA phosphodiesterase 1 (TDP1): qHTS in cells in absence of CPT | DT40 Tdp1-/- hTDP1 cells, no CPT, ATP luminescence, 48 h | Potency, µM (doses to about 46.2 µM), for inactives: at the top dose activity change, negative = growth inhibition, usual class: inhibitors | 15% of 420,000 active | AID 686978, 2013; note: potency is the fitted concentration of half-maximal effect; nearly all actives have a fitted effect of over 55% in size
#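 DT40 Tdp1-/-;hTDP1 cells, no CPT (DMSO vehicle only), 400 cells/well; compounds pin-transferred; ≥48 hr, 37 °C; CellTiter-Glo 30 min RT dark, luminescence read.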
# CtBP-E1A inh: CtBP/E1A binding inhibition; 0.49% of 340,000 active; AlphaScreen GST-E1A/His-CtBP binding, 1536-well; active compounds read low; activity change, % (concentration not given with the values); in the data active = activity change below about -65%; inconclusive = mostly about -30% to -63%
#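 In 5 uL wells, 23 nL compound meets equimolar GST-E1A and His-CtBP (5X stock 125 nM each) for 2 h, 37 °C. Beads (5X, 50 ug/mL) then 1 h, 37 °C, dark.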
# Six1-Eya2 inh: blocks human Six1 binding to Eya2. activity change, % (concentration not given with the values). AID 651725. 0.56% of 360,000 active. AlphaScreen GST-Six1/His-Eya2 binding, biochemical; active compounds read low; in the data active = activity change below about -65%; inconclusive = mostly about -30% to -63%
#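 Homogeneous AlphaScreen proximity assay pairing GST-Six1 with His-tagged Eya2 (added as 5X mix: 250 nM and 500 nM) in 50 mM Tris pH 8.0, 300 mM NaCl, 1 mM TCEP. Glutathione donor and nickel acceptor beads; 1 h, 37 °C, dark.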
# * = called active by the depositor; ? = inconclusive; . = no result given; [ ] = dose if it differs, or a comment. Unless noted, calls come from the whole dose curve; as a rule, active = well fitted curve in the direction sought with a large enough effect; inconclusive = small, poorly fitted or top-dose-only effect, or another doubt; inactive = no such curve, though single readings can be large; an effect the other way counts as inactive or inconclusive. % is set by controls: 0 for no effect and ±100 for the full control effect.
SMILES,IL1B secr inh,DT40 TDP1 CPT,TDP1 block,DT40 TDP1 no CPT,CtBP-E1A inh,Six1-Eya2 inh
CCOC(=O)c1ccc(-c2c(-c3cc(OC)c(OC)c(OC)c3)noc2C)cc1F,42,1.6µM*,.,1µM*,-18,2
Cc1cc(F)ccc1S(=O)(=O)N1CCCOC1CNC(=O)C(=O)NCCc1c[nH]c2ccccc12 (stereo not drawn),?,16µM*,10%,?,-8,-16
CC(=O)Nc1ccc(NC(=O)CSc2nc3c(=O)n(C)c(=O)n(C)c3n2C)cc1,-2,3%,.,-11%,-16,-8
Cc1c(C(=O)N/N=C/c2ccc(O)c(Br)c2)sc(N)c1C#N,-96*,?,3%,?,-65*,?
CCCCN(CC)CCNC(=O)c1cc2c(C)nc3ccccc3c2o1,-22,16µM*,3%,23µM*,-1,-16
CC(=O)N[C@@H](Cc1ccc(O)cc1)CN1C(N)=NC[C@@H]1CC(C)C,14,-22%,.,-4%,3,0
CC(C)(C)c1ccc(C(=O)NC2(C(F)(F)F)NC(=O)N(CCc3ccccc3)C2=O)cc1 (stereo not drawn),.,21µM*,-2%,23µM*,.,.
COc1ccccc1N1CCN(c2ccnc3cc(Cl)ccc23)CC1,40,2.6µM*,15%,4.6µM*,-3,-13
COC(=O)c1ccccc1NC(=O)c1sc2nc(C)cc(C)c2c1NC(=O)c1ccccc1OC,.,-5%,-4%,-9%,.,.
Cc1ccc(Cn2c(CN3CC(C)OC(C)C3)nc3c2c(=O)[nH]c(=O)n3C)cc1 (stereo not drawn),5,-13%,2%,-15%,6,4
COC(=O)c1cc(-c2ccc(S(=O)(=O)N3CCCCC3)cc2)c(C(F)(F)F)s1,9,?,0%,23µM*,11,8
O=C(CSc1nc(C2CC2)nc2ccccc12)N1CCc2ccccc2C1,.,.,4%,.,.,.
Cc1ccc(-c2csc(NC(=O)c3ccc(-c4ccccc4)cc3)n2)o1,-23,16µM*,11%,?,-11,-17
CCC(=O)c1ccc(OCC(=O)N(Cc2nnc(-c3ccccc3Cl)o2)C2CC2)cc1,-10,?,.,?,-1,0
CCc1nc2ccccc2n1CCCCOc1ccc(Cl)cc1,.,21µM*,3%,?,.,.
O=C(COC(=O)c1ccc(Cl)c(S(=O)(=O)N2CCCC2)c1)NCc1ccccc1,19,?,35µM*,-29%,0,-1
CCn1c(N2CCN(C(=S)NC)CC2)nc2ccccc21,-7,-24%,-4%,1%,6,2
Cc1ccc(CN2CCC[C@]3(N[C@H](c4ccc(C)cc4)[C@@H]4C(=O)N(C)C(=O)[C@@H]43)C2=O)cc1,-13,?,.,?,-15,-16
CCN1CCN(c2cc(C(C)(C)C)nc3c(-c4ccccc4)c(C)nn23)CC1,?,?,0%,18µM*,10,13
CCN(CC)CCNC(=O)Cc1nn(CC)c(=O)c2ccccc12,19,1%,0%,3%,4,2
CCN(CC)C(=O)c1cccc(-c2csc(C(O)c3ccccc3)n2)c1 (stereo not drawn),11,?,.,23µM*,1,2
CCCCCCCNC(=O)C1(CC2CC(c3cccc(Br)c3)=NO2)CCN(C(=O)Cc2ccc(F)cc2)CC1 (stereo not drawn),-59*,?,-3%,16µM*,.,-13
CCOCCCn1c(=NC(=O)c2cccnc2)c(C(=O)OCC)cc2c(=O)n3ccccc3nc21,-7,?,0%,?,-6,-7
CCOc1ccccc1N1C(=O)CC(Sc2n[nH]c(-c3ccccc3)n2)C1=O (stereo not drawn),0,0.65µM*,9%,0.65µM*,2,-5
O=C1[C@H]2[C@@H](C3CC3)N3C(=O)CN(Cc4ccccn4)C(=O)[C@@]3(Cc3ccccc3)[C@H]2C(=O)N1c1ccccc1,28,1%,.,4%,-11,11
C=C(C)C(=O)Nc1cccc(C2=NOC3(C2)C[C@@H](C(N)=O)N(C(=O)CCCCC)C3)c1 (stereo partly drawn),-7,-1%,40µM*,-7%,5,-28
CCc1ccc2[nH]c(=O)c(CN(Cc3ccco3)Cc3nnnn3Cc3ccco3)cc2c1,.,?,7%,13µM*,.,.
COc1ccc(NC(=O)c2c(NC(=O)COc3ccccc3)sc3c2CCCCC3)cc1,.,-1%,.,-7%,.,.
